# Among all 290,000 compounds or so, fewer than 10 were called active. Only a sample is shown. A number with no mark means an inactive call. Calls follow the shape of the full dose curve.
# Target: Pyruvate kinase (Leishmania mexicana) (UniProt Q27686)
# Test: qHTS Assay for Activators of Leishmania Mexicana Pyruvate Kinase (LmPK)
# Conditions: purified LmPK, Kinase-Glo ATP luminescence, 1 h; series mostly up to 57.5 µM; activity change, negative = inhibition: at the top concentration
# Description: NIH Chemical Genomics Center [NCGC] Malcolm Walkinshaw, Hugh Morgan, Linda Gilmore University of Edinburgh, UK MLPCN Grant: 1 R03 MH085697-01 NCGC Assay Overview: Pyruvate kinase (L. Mexicana) (LmPK) enzyme was supplied as a highly purified (>95% pure) sulphate-free preparation from University of Edinburgh, UK and assayed for its ability to generate ATP from ADP using phosphoenolpyruvate (PEP) as a substrate. ATP generation was detected in a coupled reaction by luciferase-mediated luminescence, an ATP-dependent process. Pyruvate kinase substrates, PEP and ADP, were present in the assay at Km and approximately 10-fold below Km respectively. The enzyme was assayed at an intermediate level of activity to screen for both inhibitors and activators.
# NCGC Assay Protocol Summary: Three uL of enzyme mix (kept on ice) in assay buffer (50 mM Imidazole pH7.2, 50 mM KCl, 7 mM MgCl2, 0.01% Tween 20, 0.05% BSA) containing PEP (0.5 mM final concentration) and LmPK (0.1 nM final concentration) was dispensed into white solid bottom 1,536 well microtiter plates. 23 nL of compound were delivered by a pin tool and 1 uL of ADP mix in assay buffer (r.t; 0.1 mM final ADP concentration) was added. Plates were incubated at room temperature for 1 hour. Two uL of detection mix (Kinase-Glo, Promega; at 4 degree Celsius protected from light) was added and luminescence read by a ViewLux (Perkin Elmer) at 1 second exposure/plate. Data were normalized to the uninhibited and AC100 inhibition (no enzyme). To monitor activation, the first column contained a five-fold concentration of LmPK (0.5 nM).
# Chain of Pyruvate kinase (Leishmania mexicana) (Q27686 whole entry, looked up): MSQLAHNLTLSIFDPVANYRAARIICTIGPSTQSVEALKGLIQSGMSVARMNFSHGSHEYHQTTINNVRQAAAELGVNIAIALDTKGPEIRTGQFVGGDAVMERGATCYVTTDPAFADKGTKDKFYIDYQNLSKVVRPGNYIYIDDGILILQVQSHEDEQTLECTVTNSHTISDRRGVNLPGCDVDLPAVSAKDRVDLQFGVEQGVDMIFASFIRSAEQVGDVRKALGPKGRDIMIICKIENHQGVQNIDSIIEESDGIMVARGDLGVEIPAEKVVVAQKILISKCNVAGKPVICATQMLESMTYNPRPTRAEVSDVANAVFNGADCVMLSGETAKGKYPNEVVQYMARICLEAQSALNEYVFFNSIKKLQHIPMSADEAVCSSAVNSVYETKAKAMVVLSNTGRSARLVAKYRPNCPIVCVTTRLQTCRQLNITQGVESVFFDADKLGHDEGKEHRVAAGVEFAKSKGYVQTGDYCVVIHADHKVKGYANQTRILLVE
row,SMILES,"activity change, negative = inhibition"
1,O=C(/C=C/c1ccccc1)c1ccccc1O,-33.2%
2,Cc1nc(-c2ccc(NC(=O)c3cccs3)cc2)cs1,-50.6%
3,CCN(CC)c1ccc2oc(=O)c(C)nc2c1,-41%
4,S=c1[nH]ccn1-c1ccc(Cl)cc1,-66.3%
5,N=c1oc2ccccc2cc1C(=O)N/N=C/c1ccccc1,-66.9%
6,COc1cccc(C(=O)Nc2ccc(N3CCCC3)cc2)c1,-80.7%
7,COc1ccc(C(=O)Nc2ccccc2C(=O)N/N=C/c2ccccc2OC)cc1,-53%
8,O=C(O)/C=C/C(=O)NNc1ccc([N+](=O)[O-])cc1,-47.7%
9,Clc1ccc2nc(CSc3ccccc3)cn2c1,-41.7%
10,C/C(=N\NC(=O)OC(C)(C)C)c1ccc[nH]1,-47.6%
11,Cn1c(-c2sc3cc(C(F)(F)F)cnc3c2-c2ccccc2)n[nH]c1=S,-33.6%
12,COc1ccc(-c2cn3ccc(C)cc3n2)cc1,-113%
13,Cc1cnc(NC(=O)c2ccccn2)s1,-94%
14,S=c1[nH]nc(-c2cc(-c3ccsc3)n[nH]2)n1-c1ccccc1,-81.9%
15,COc1ccc(C2=Nc3cc(C)ccc3OC2)cc1,-76%
16,NC(=O)Cc1ccc2sc(-c3ccccc3)nc2c1,-42.1%
17,CCc1ccc2nc3sc(C(=O)Nc4nnc(CC)s4)c(N)c3cc2c1,-45.8%
18,COc1cccc(C(=O)Nc2ccc(NC(=O)c3ccco3)cn2)c1,-34.9%
19,Cc1csc(NC(=O)Nc2ccccc2[N+](=O)[O-])n1,-65.8%
20,O=[N+]([O-])c1ccc2nc(-c3ccccn3)[nH]c2c1,-58.8%
21,CCOc1cnc(C(=O)NNC(=O)c2ccccc2Br)o1,-50.4%
22,c1ccc(CN=C2Nc3ccccc3CS2)nc1,-57%
23,C=CCn1c(-c2ccccc2OCC)n[nH]c1=S,-41.6%
24,COc1ccc(C(=O)Nc2ccccc2C(=O)N/N=C/c2ccc(O)c(OC)c2)cc1,-34%

row,SMILES,"activity change, negative = inhibition"
1,CCOc1ccc(C(=O)Nc2cccc(SC)c2)cc1,-31.6%
2,O=C(Nc1ccc2c(c1)OCCO2)c1cnccn1,-44.4%
3,C=CCNC(=S)N1CCN(CCN=Cc2c(C)[nH]n(-c3ccc([N+](=O)[O-])cc3)c2=O)CC1,-30.9%
4,Cc1ccc(-n2[nH]c(C)c(/C=N/N3C(=O)c4cccc5cccc(c45)C3=O)c2=O)cc1,-54.4%
5,Cc1ccc(C)c2c1cc(C)c1nnc(SCC(=O)Nc3cccc(C(=O)O)c3)n12,-45.6%
6,Cc1ccc(NCc2n[nH]c(=S)n2-c2ccccc2)cc1Cl,-35.2%
7,COc1cccc(/C=N\NC(=O)C2=NNC(=O)C2C)c1O (stereo not given),-55.1%
8,S=c1[nH]nc(-c2cccs2)n1/N=C/c1cccs1,-48.2%
9,CSC1=N/C(=C\C=C\c2cccs2)C(=O)S1,-31.2%
10,O=C(Nc1ccccc1)c1ccc2c(c1)OCO2,-118%
11,CCc1cc(-c2n[nH]c(=S)n2CC(C)C)cs1,-52.8%
12,Cc1[nH]n(-c2ccc([N+](=O)[O-])cc2)c(=O)c1C=NCCN1CCN(C(=O)c2ccccc2F)CC1,-37.8%
13,Cc1cc(C(=O)N/N=C/c2ccc(N3CCOCC3)cc2)c(C)o1,-42.8%
14,O=C(Nc1nc2ccccc2s1)c1ccc2c(c1)OCO2,-54.6%
15,O=C(Nc1ccccc1)Nc1ccccc1C(=O)NCc1ccco1,-33.9%
16,Cn1cccc1C(=O)Nc1nccs1,-33.8%
17,O=c1c2ccccc2ncn1/N=C/c1ccccc1,-48.7%
18,C=CCn1c(C)cc(C2=NNC(=NCC)SC2)c1C,-68.3%
19,c1c2c(cc3sc(N4CCCCC4)nc13)OCCO2,-74.2%
20,O=C1/C(=C/c2cccs2)CCc2ccccc21,-43.3%
21,Clc1ccc(-c2cc(-c3ccccn3)on2)c(Cl)c1,-73.3%
22,O=C1CSC(=S)N1/N=C/c1ccc(O)c([N+](=O)[O-])c1,-84.3%
23,COc1ccc(OC)c(-n2c(-c3ccn[nH]3)n[nH]c2=S)c1,-85.1%
24,CCn1c(CSCc2c(Cl)cccc2Cl)n[nH]c1=S,-65.2%

row,SMILES,"activity change, negative = inhibition"
1,O=C(/C=C/c1ccc2c(c1)OCCO2)c1ccc(O)cc1,-47.4%
2,Cc1ccc(F)c(NC(=O)CCc2ccccc2)c1,-37.4%
3,COc1ccc(C(=O)/C=C/Nc2ccccn2)cc1,-139%
4,Cn1cc([N+](=O)[O-])c(C(=O)Nc2ccc3c(c2)OCCO3)n1,-65.4%
5,c1ccc2[nH]c(-c3nc4ccccc4[nH]3)nc2c1,-96.3%
6,CC(=O)Oc1ccccc1C(=O)Nc1ncc([N+](=O)[O-])s1,-111%
7,O=C(c1ccc(F)cc1)n1c(=S)nc2ccccn21,-69%
8,C/C(=N\NC(=O)CC(C)C)c1c(C(F)(F)F)[nH]n(-c2nc3ccccc3s2)c1=O,-46.7%
9,c1ccc(-c2noc(-c3cccs3)n2)nc1,-91.2%
10,Cc1ccc(-c2nc3ccccc3[nH]2)cc1N,-117%
11,CCCCC(CC(C)O)c1n[nH]c(=S)n1-c1ccccc1 (stereo not given),-46.5%
12,COc1ccc(C(=O)Nc2ccc(F)cc2F)cc1,-69.4%
13,Nc1ncc(-c2cc3ccccc3oc2=O)s1,-79.1%
14,CN(C)CCCSc1ccccc1NC(=O)/C=C/c1ccccc1,-37.6%
15,COc1ccccc1-n1c(-c2cc(-c3ccco3)[nH]n2)n[nH]c1=S,-95.6%
16,COCn1c(COc2ccccc2)nc2ccccc21,-56.9%
17,N/C(=N\OC(=O)CCC1CCCCC1)c1ccccn1,-55.1%
18,CCCc1cc(-c2n[nH]c(=S)n2Cc2ccccc2)cs1,-51.6%
19,O=C(OC1CCOC1=O)c1ccc(-c2nc3ccccc3s2)s1 (stereo not given),-56.5%
20,COc1cccc(C(=O)c2cc3ccc(O)cc3oc2=O)c1,-88.8%
21,COc1cccc(-c2nc3cc(C)ccc3o2)c1,-62.9%
22,C=CCn1c(-c2ccc3[nH]c(C)c(C)c3c2)n[nH]c1=S,-41.6%

# — PubChem BioAssay AID1722 (National Center for Advancing Translational Sciences (NCATS), 2009)
